Reference: PubChem BioAssay (EPA / NIEHS)
Results filed as inconclusive are left out. Active and inactive are the calls of the source. The calls were made as follows: active = hit-call score of the fitted dose curve at least 0.9, where 1 is the maximum; inconclusive = response in the unintended direction; inactive = score below 0.9.

Legend:
[1] = Tanguay_ZF_120hpf_YSE_legacy: (Legacy) Oregon State University Tanguay Lab 120 Hour Post-fertilization zebrafish Assay for Yolk Sac Edema (AID 2283634)
Summary of the method: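 Readout: presence or absence of yolk sac edema at 120 hpf, fitted upward against DMSO controls. Exposure ran statically from 6 hpf in dechorionated embryos kept at 28C.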

[2] = Tanguay_ZF_120hpf_AXIS_legacy: (Legacy) Oregon State University Tanguay Lab 120 Hour Post-fertilization zebrafish Assay for Body Axis Malformation (AID 2283635)
Summary of the method: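 Static 6–120 hpf chemical exposure of dechorionated wild-type 5D zebrafish, one per well at 28C; morphology endpoint scored binary at 120 hpf relative to DMSO control.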

[3] = Tanguay_ZF_120hpf_EYE_legacy: (Legacy) Oregon State University Tanguay Lab 120 Hour Post-fertilization zebrafish Assay for Eye Malformation (AID 2283636);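 also: binary presence or absence of eye malformation scored by brightfield in 120 hpf larvae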
Protocol: (§1) Tanguay_ZF_120hpf_legacy is a whole embryo, multiplexed endpoint assay using zebrafish larvae exposed for 120 hours post fertilization on a 96-well plate.Tanguay_ZF_120hpf_EYE_legacy is one of one assay component(s) measured or calculated from the Tanguay_ZF_120hpf_legacy assay. It is designed to make measurements of zebrafish development as detected with brightfield microscopy of developing zebrafish embryos.Data from the assay component Tanguay_ZF_120hpf_EYE_legacy was analyzed into 1 assay endpoints. This assay endpoint, Tanguay_ZF_120hpf_EYE_legacy, was analyzed in the positive analysis fitting direction relative to DMSO as the negative control and baseline of activity. […]
(§2) Zebrafish husbandry: Tropical 5D wild-type adult zebrafish were housed in at an approximate density of 1000 per 100 gallon tank at the Sinnhuber Aquatic Research Laboratory, Oregon State University, Corvallis, OR. […] At 24 hpf, embryos were assessed for photomotor response using a custom photomotor response analysis tool (PRAT) and for developmental toxicity endpoints (MO24: mortality at 24 hpf, DP: developmental progression, SM: spontaneous movement, and NC: notochord distortion). At 120 hpf, locomotor activity was measured using Viewpoint Zebralab and assessed for 18 endpoints. […] If mortality occurred for an embryo (at either 24 or 120 hpf), the non-mortality endpoints were not measured.

[4] = Tanguay_ZF_120hpf_SNOU_legacy: (Legacy) Oregon State University Tanguay Lab 120 Hour Post-fertilization zebrafish Assay for Snout Malformation (AID 2283637)
Protocol: as §1, with “plate.Tanguay_ZF_120hpf_SNOU_legacy” for “plate.Tanguay_ZF_120hpf_EYE_legacy”, “Tanguay_ZF_120hpf_SNOU_legacy” for “Tanguay_ZF_120hpf_EYE_legacy”, “Tanguay_ZF_120hpf_SNOU_legacy,” for “Tanguay_ZF_120hpf_EYE_legacy,”
as §2

[5] = Tanguay_ZF_120hpf_JAW_legacy: (Legacy) Oregon State University Tanguay Lab 120 Hour Post-fertilization zebrafish Assay for Jaw Malformation (AID 2283638)
Summary of the method: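 Static waterborne exposure of dechorionated wild-type (Tropical 5D) zebrafish from 6 to 120 hpf at 28C, 0.64% DMSO vehicle; 5uM trimethyltin chloride served as positive control. Jaw morphology recorded as binary at 120 hpf.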

[6] = Tanguay_ZF_120hpf_OTIC_legacy: (Legacy) Oregon State University Tanguay Lab 120 Hour Post-fertilization zebrafish Assay for Otic Vesicle Malformation (AID 2283639)
Summary of the method: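 Otic vesicle malformation is read as a yes/no morphology call at 120 hpf. Exposure is static at 28C with 0.64% (vol/vol) DMSO; embryos that die are excluded from non-mortality endpoints.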

[7] = Tanguay_ZF_120hpf_PE_legacy: (Legacy) Oregon State University Tanguay Lab 120 Hour Post-fertilization zebrafish Assay for Pericardial Edema (AID 2283640)
Summary of the method: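 Read-out is the presence or absence of pericardial edema at 120 hpf under brightfield, with gain of signal fitted against DMSO controls. Larvae (5D wild-type) were statically exposed at 28C with 0.64% final DMSO.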

[8] = Tanguay_ZF_120hpf_BRAI_legacy: (Legacy) Oregon State University Tanguay Lab 120 Hour Post-fertilization zebrafish Assay for Brain Malformation (AID 2283641)
Summary of the method: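 Brain malformation in Tropical 5D zebrafish was recorded as a binary endpoint after static compound exposure from early development to 120 hpf at 28C. Activity was analysed against DMSO as negative control.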

[9] = Tanguay_ZF_120hpf_SOMI_legacy: (Legacy) Oregon State University Tanguay Lab 120 Hour Post-fertilization zebrafish Assay for Somite Malformation (AID 2283647)
Summary of the method: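 5D WT zebrafish; chorion removed 4 hpf; 1 embryo/well from 6 hpf; static exposure to 120 hpf, 28C, 0.64% DMSO final. Endpoint: somite malformation, binary, brightfield. Mortality excluded.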

[10] = Tanguay_ZF_120hpf_PFIN_legacy: (Legacy) Oregon State University Tanguay Lab 120 Hour Post-fertilization zebrafish Assay for Pectoral Fin Malformation (AID 2283648);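 also: each larva judged yes or no for fin defect by brightfield with dead larvae skipped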
Summary of the method: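 Dechorionated Tropical 5D wild-type zebrafish embryos, one per well, statically exposed from 6 to 120 hpf at 28C with 0.64% DMSO final. Pectoral fin malformation scored present/absent by brightfield at 120 hpf; not scored in dead embryos.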

Measured: outcome

O=C(O)c1ccc([N+](=O)[O-])cc1
inactive: [1] | [2] | [3] | [4] | [5] | [6] | [7] | [8] | [9] | [10]
